Assay results from PubChem BioAssay AID1159580 (chemical genetic matrix, 2015).
Out of some 5,500 compounds screened, about 2,000 (36%) were called active. Another 18% or so got no clear call; they are omitted. Rule as the data show it: active = normalized growth mostly below about 0.91 (no sharp cut-off); inconclusive = no clear call, values can overlap the other calls; inactive = mostly above about 0.92. This is one part of the list.

Assay: chemical genetic growth profiling, strain panel (AID 1159580);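 also: tested at 20 µM; growth read once vehicle control cultures reached saturation at 30 °C; 1 = growth at the plate median or of vehicle wells; lower values mean less growth of the strain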
Conditions: S. cerevisiae deletion strains, growth OD

Measured: normalized growth

COc1ccc2c3c1O[C@H]1C(=O)CC[C@@]4(O)C(C2)N(CC2CC2)CCC314 (stereo partly specified)
inactive: locus YAL040C, strain CLN3, stronger effect = lower value 0.992 | locus YCL061C, strain MRC1 (second series), stronger effect = lower value 0.999 | locus YDR363W, strain ESC2, stronger effect = lower value 1.02 | locus YER002W, strain NOP16, stronger effect = lower value 0.991 | locus YJR075W, strain HOC1, stronger effect = lower value 0.995 | locus YMR263W, strain SAP30, stronger effect = lower value 1 | locus YMR307W, strain GAS1, stronger effect = lower value 0.993 | locus YNL128W, strain TEP1, stronger effect = lower value 0.99 | locus YNL153C, strain GIM3, stronger effect = lower value 0.995 | locus YNL175C, strain NOP13, stronger effect = lower value 1.01 | locus YNL197C, strain WHI3, stronger effect = lower value 1.02 | locus YNL224C, strain SQS1, stronger effect = lower value 0.992 | locus YNL322C, strain KRE1, stronger effect = lower value 1.01 | locus YOR083W, strain WHI5 (second series), stronger effect = lower value 0.999 | locus YPL055C, strain LGE1, stronger effect = lower value 1 | locus YPL241C, strain CIN2, stronger effect = lower value 0.999
